Most compounds without a hit are left out; they make up all but 1.9% or so of the library.
ATG4B inh – ATG4B protease inhibitors, primary screen, biochemical, fluorescence, uHTS; AID 504462, 2011; ATG4B cleavage of LC3-PLA2, NBD-HPC fluorescence, 1 h; inhibition, % at 8.33 µM; actives 0.51% (n = 340,000); in the data active = inhibition above about 40%
PP5 inh – PP5 phosphatase inhibitors, primary screen, biochemical, fluorescence; purified PP5c, OMFP substrate fluorescence; actives 0.18% (n = 320,000); inhibition, % at 6.7 µM; AID 1987, 2009;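 active = inhibition above the campaign's mean inhibition across all tested compounds plus 3 SD, cut at about 9.5% in these data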;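 also: 0% = DMSO only and 100% = 100 µM cantharidin control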
Target sequence (P53041 whole entry, looked up): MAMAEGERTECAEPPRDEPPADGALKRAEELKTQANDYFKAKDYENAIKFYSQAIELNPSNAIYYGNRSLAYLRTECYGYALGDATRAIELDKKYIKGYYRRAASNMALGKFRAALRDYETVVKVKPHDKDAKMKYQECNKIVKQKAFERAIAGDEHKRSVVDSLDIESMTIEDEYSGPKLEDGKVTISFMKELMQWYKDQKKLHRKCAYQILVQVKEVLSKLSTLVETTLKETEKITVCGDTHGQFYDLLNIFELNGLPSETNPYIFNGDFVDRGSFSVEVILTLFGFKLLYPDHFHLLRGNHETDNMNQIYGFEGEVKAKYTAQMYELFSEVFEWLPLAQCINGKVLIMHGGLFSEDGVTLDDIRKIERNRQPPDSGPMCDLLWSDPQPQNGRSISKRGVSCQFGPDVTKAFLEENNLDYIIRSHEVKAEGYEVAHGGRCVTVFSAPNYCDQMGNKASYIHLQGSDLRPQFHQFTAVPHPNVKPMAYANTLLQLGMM
PP1 inh – PP1-alpha phosphatase inhibitors, primary screen, counter-screen for PP5 inhibitor project, biochemical, fluorescence, OMFP substrate, single point; Serine/threonine-protein phosphatase PP1-alpha catalytic subunit (Homo sapiens), P62136; purified PP1alpha; inhibition, % at 6.7 µM; actives 0.9% (n = 320,000); AID 2235, 2010;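 active = inhibition above the mean inhibition of all tested compounds plus 3 SD, computed separately for each screening campaign, cut at about 15% in these data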
H9c2 protect – cardioprotection against H2O2-induced cell death, primary screen, uHTS, H9c2 cells, ATPLite luminescence; H9c2 cardiomyocytes, H2O2 injury protection, 2 h; protection from H2O2 cell death, % at 20 µM; actives 0.63% (n = 360,000); AID 588492, 2011;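 active = compounds giving at least 50% protection of heart cells from peroxide-induced death in the single-dose screen, raw or plate-pattern-corrected value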;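 also: 0% = DMSO wells with peroxide and 100% = DMSO wells without peroxide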
PP1 inh confirm – PP1 phosphatase inhibitors, confirmation, biochemical, fluorescence, OMFP substrate, triplicate | purified PP1alpha | shares compounds with PP1 inh | AID 2358, 2010 | inhibition, % at 6.7 µM | actives 52% (n = 1,900);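 active = mean PP1 inhibition above a set limit taken from the earlier primary screen, cut at about 15% in these data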
PP5 counter – PP5 phosphatase inhibition by PP1 hits, confirmation, counter-screen for PP1 inhibitor project, biochemical, fluorescence, triplicate | shares compounds with PP1 inh | purified PP5c, OMFP fluorescence | inhibition, % at 6.7 µM | actives 4% (n = 1,900);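 active = mean PP5 inhibition over triplicate wells above about 9.5% taken from the earlier PP1 screen, limit read from the data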
* marks the source's active call; other numbers are inactive results; . = no result given.

SMILES | ATG4B inh | PP5 inh | PP1 inh | H9c2 protect | PP1 inh confirm | PP5 counter
COc1cnc(-c2ccccn2)nc1N(C)c1ccccc1 | 2 | 5 | 28* | -5 | 28* | -2
O=C(O)CSc1cc(C(=O)c2ccccc2O)cn2c(=O)c3c(-c4ccccc4)csc3nc12 | 22 | 1 | 20* | 6 | 16* | -5
Cc1ccc(CSCC2Nc3ccc(C(=O)N4CCN(c5cccc(C)c5)C(C)C4)cc3NC2=O)cc1 (centres undefined) | . | 1 | 19* | . | 29* | -6
COc1cccc(N=Nc2ccc(O)c3ncccc23)c1 | -4 | 4 | 27* | 14 | 23* | -1
O=C(Nc1nn[nH]n1)c1cccc(Oc2ccccc2)c1 | -1 | 1 | 26* | 0 | 8 | -3
CCCCN(C(=O)c1cccc(-n2cccc2)c1)c1c(N)n(Cc2ccccc2)c(=O)[nH]c1=O | . | 2 | 34* | -1 | 0 | -6
CCCCCC(=O)Cc1cc(O)cc2c1C(=O)Oc1cc(O)c(C(=O)O)c(CCCCC)c1O2 | 19 | 7 | 29* | . | 38* | 3
CSc1ccc(CNC(=O)Cc2ccc(NC(=O)C3=C(C)OCCS3)cc2)cc1 | -2 | 6 | -2 | -16 | . | .
Cn1c(SCc2ccccc2)nnc1-c1c[nH]c2ccccc12 | 14 | 3 | -3 | -8 | . | .
CN1CCN(c2nc(-c3cccs3)cs2)CC1 | -8 | -2 | -2 | -4 | . | .
COc1ccc(NS(=O)(=O)c2ccc3c(c2)N(C(C)=O)CC(C)S3)c(OC)c1 (centres undefined) | -5 | 1 | 2 | -10 | . | .
CN(CC1CCCO1)S(=O)(=O)c1ccc(C(=O)Nc2nc3cc4c(cc3s2)OCO4)cc1 (centres undefined) | 10 | 4 | 23* | 1 | 26* | -4
O=C(Nc1nc(-c2ccccn2)cs1)Nc1ccc(F)cc1F | 1 | 2 | 38* | 46 | 42* | -1
O=C(Nc1ccc(Nc2ccncc2)cc1)c1ccc(Nc2ccnc3ccc([N+](=O)[O-])cc23)cc1[N+](=O)[O-] | 11 | 6 | 41* | 8 | -11 | 1
COC/C=C/C1=CC2=CC(=O)C(C)(OC(=O)c3cnc4ccccc4n3)C(=O)C2=CN1c1ccccc1 (centres undefined) | 3 | 2 | 13 | . | . | .
CCOc1ccc(C(=O)NNC(=O)c2cc(S(=O)(=O)N3CCOCC3)ccc2Cl)cc1 | -9 | 3 | -4 | -6 | . | .
O=S(=O)(c1ccc(Cl)cc1)N1CCN(Cc2ccc(O)c3ncccc23)CC1 | -1 | 3 | 18* | 30 | 24* | -2
CCN(CC(=O)Nc1c(F)cccc1F)C(=O)/C=C/c1ccc2ccccc2n1 | 16 | -2 | 22* | -2 | 4 | -4
O=C(CNc1cccc(F)c1)N1CCc2ccccc2C1 | 7 | 2 | 3 | -1 | . | .
COC12CC(=O)C(C(C)=O)=C(O)C1(C)c1c(O)c(C)c(O)c(C(C)=O)c1O2 (centres undefined) | . | . | . | -7 | . | .
C#CCNC(=O)C1=C[C@@H](c2csc3ccccc23)C[C@@H](OCc2ccc(CO)cc2)O1 | -14 | 5 | 73* | 6 | 2 | 1
O=C(O)CN1C(=O)/C(=C\c2cc(Br)ccc2OCc2ccc([N+](=O)[O-])cc2)SC1=S | 5 | -1 | 14 | 2 | . | .
CCOc1ccccc1NC(=O)CN(c1ccc(Cl)cc1)S(C)(=O)=O | 0 | 2 | 2 | -9 | . | .
O=c1[nH]cnc2c1c(-c1ccccc1)cn2-c1ccccc1 | 1 | 2 | -1 | -3 | . | .
O=C(O)c1ccc(Cn2cnc3c(=O)[nH]cnc32)cc1 | -3 | . | . | -2 | . | .
SMILES | ATG4B inh | PP5 inh | PP1 inh | H9c2 protect | PP1 inh confirm | PP5 counter
COc1cccc(-c2nnc3sc(-c4ccco4)nn23)c1 | 7 | 2 | -1 | 17 | . | .
O=C(NCc1ccccc1)c1ccc2ccccc2n1 | 1 | 0 | -2 | -2 | . | .
Cc1ccccc1OCC(=O)N/N=C/c1cccc2cccnc12 | -2 | 3 | -6 | 40 | . | .
CCCCCCSc1cccc(-c2nc3ccccn3c2NCc2ccccc2)c1 | 19 | . | . | 43 | . | .
CCCCn1c2ccccc2c2nnc(SCC(=O)NC3=NN=C(c4ccccc4)CS3)nc21 | . | 2 | 26* | . | 27* | 3
O=C(N/N=C/c1ccccn1)c1cc(-c2ccc3ccccc3c2)n[nH]1 | -23 | 4 | 28* | 4 | 62* | 6
CC[C@]1(C(=O)OC)[C@H]2C(=O)N(C)C(=O)[C@H]2[C@H]2CN=C(SCc3ccc(C(=O)OC)cc3)N21 | 8 | . | . | 2 | . | .
C=CCn1c(SCC(=O)c2ccc(O)c(O)c2)nnc1-c1cccc(C)c1 | -13 | 1 | -3 | 42 | . | .
Cc1ccc(-n2nc3ccc(NC(=O)/C=C/c4ccco4)cc3n2)cc1 | 17 | 0 | 19* | -3 | 9 | -2
COc1ccc(NC(=O)[C@H](Cc2c[nH]c3ccccc23)NC(=O)[C@@H]2Cc3ccccc3CN2)cc1 | -20 | 1 | 7 | -2 | . | .
Cc1nc(S/C(=C/c2ccc(-c3cc(Cl)ccc3C)o2)C(=O)O)n[nH]1 | -1 | 3 | 19* | 1 | 18* | 1
COc1cc(C2CC(=O)Oc3cc(C)cc(C)c32)cc(OC)c1OC (centres undefined) | 0 | . | . | -3 | . | .
Cc1nc(-c2ccccc2)c(-c2ccccc2)[nH]1 | -4 | 5 | -3 | 2 | . | .
Cc1cccc2c1N(CCOc1ccccc1Cl)C(=O)C2=O | 8 | 6 | 18* | -1 | 6 | -2
O=C(COc1ccc(S(=O)(=O)N2CCCCC2)cc1)N1CCCC1 | 3 | 3 | 7 | -4 | . | .
Cc1ccc(C(C)C)c(OCc2nn(CC(=O)c3ccc(Cl)cc3)c3[n+]2CCCCC3)c1 | 13 | 3 | 23* | -17 | -18 | -1
CC(C)(C)c1ccc(C(=O)NCC(=O)OCC(=O)c2ccc3c(c2)-c2ccccc2C3)cc1 | -3 | 2 | 20* | -10 | 14 | 0
CC(Oc1ccc(Br)cc1)C(=O)Nc1nc(-c2ccccn2)cs1 (centres undefined) | 13 | 5 | 31* | 49* | 32* | -2
COc1ccc(COC(=O)CN2C(=O)NC3(CCCC3)C2=O)cc1F | 3 | 0 | 34* | 1 | -3 | -3
CCOC(=O)Cc1cc(=O)n(-c2nc3ccccc3s2)[nH]1 | 26 | 0 | 44* | -5 | -3 | -5
CCOC(=O)N1CCN(C(=O)c2cn(CC)c3ccc(S(=O)(=O)N(C)C4CCCCC4)cc3c2=O)CC1 | -5 | 0 | -7 | 0 | . | .
Cc1ccc(C2(C)NC(=O)N(CC(=O)Nc3nc(-c4ccccn4)cs3)C2=O)cc1 (centres undefined) | -4 | 2 | 26* | 37 | 43* | 5
